Source: PubChem BioAssay (Tox21)
Where “and” joins values, the source holds several entries; their conditions need not be identical. Equal values may be shown once. Results filed as inconclusive are left out. Where a call stands in place of a potency, no number is given. Calls of active or inactive are those of the source. Unless noted, calls come from the whole dose curve; as a rule, active = well fitted curve in the direction sought with a large enough effect in the repeat runs; inconclusive = weak or mixed curves; inactive = no such curve, though single readings can be large; an effect the other way counts as inactive or inconclusive.

Molecular target: Nuclear receptor subfamily 1 group I member 3 (Homo sapiens) (UniProt Q14994)
Test: qHTS assay to identify small molecule agonists of the constitutive androstane receptor (CAR) signaling pathway (AID 1224839); note: nearly all actives have a fitted effect of over 15% in size; note: potency is the fitted concentration of half-maximal effect
Settings: HepG2 hCAR CYP2B6-luciferase, agonist mode, 24 h; series mostly up to 92.4 µM
Outline: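 Readout: firefly luciferase luminescence via ONE-Glo. System: HepG2 double-stable for hCAR and CYP2B6-2.2kb. Conditions: 15-point compound titration, PK11195 at 0.75 uM final, 24 h incubation.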

Nuclear receptor subfamily 1 group I member 3 (Homo sapiens), sequence (Q14994 whole entry, looked up): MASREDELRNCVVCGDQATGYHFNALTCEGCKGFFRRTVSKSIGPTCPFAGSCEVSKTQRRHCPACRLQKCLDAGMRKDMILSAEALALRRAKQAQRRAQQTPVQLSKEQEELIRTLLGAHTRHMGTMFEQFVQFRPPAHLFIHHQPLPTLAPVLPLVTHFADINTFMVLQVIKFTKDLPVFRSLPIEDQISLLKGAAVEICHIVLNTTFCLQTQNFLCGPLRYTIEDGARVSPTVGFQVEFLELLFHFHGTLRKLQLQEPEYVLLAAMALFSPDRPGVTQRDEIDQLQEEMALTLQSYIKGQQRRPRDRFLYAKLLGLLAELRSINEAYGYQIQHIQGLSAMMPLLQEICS

With `CON(C)C(=O)Nc1ccc(Cl)c(Cl)c1` as the compound, how does the Potency read?
The Potency was 61.4 µM (active) and 54.5 µM (active).

Which Potency does the source give for `CC(C)C1(C)N=C(c2nc3ccccc3cc2C(=O)O)NC1=O` (centres undefined) here?
Its Potency is “inactive”.

With `Clc1cccc(Cl)c1Cl` as the compound, how does the Potency read?
Its Potency is “inactive”.

Which Potency does the source give for `Cc1ccc(N)cc1Cl` here?
Its Potency is “inactive”.

For `O=c1[nH]c(=O)[nH]c(=O)[nH]1`, which Potency is on record?
The Potency was “inactive”.

With `O=C(NC(=O)c1c(F)cccc1F)Nc1cc(Cl)c(OC(F)(F)C(F)C(F)(F)F)cc1Cl` (centres undefined) as the compound, how does the Potency read?
Its Potency is “inactive”.

With `Cc1cc(Cl)ccc1O` as the compound, how does the Potency read?
Its Potency is “inactive”.

With `CN=C=S` as the compound, how does the Potency read?
The Potency was “inactive”.

Which Potency does the source give for `CC(C)(C)OOC(=O)c1ccccc1` here?
Its Potency is “inactive”.

For `O=NN1CCCC1`, which Potency is on record?
Its Potency is “inactive”.

For `CC(C)C#N`, which Potency is on record?
Its Potency is “inactive”.

With `c1cc2c3c(cccc3c1)CC2` as the compound, how does the Potency read?
The Potency was “inactive”.

For `CNC(=O)Oc1ccccc1OC(C)C`, which Potency is on record?
The Potency was “inactive”.

Which Potency does the source give for `O=Cc1cccc(Oc2ccccc2)c1` here?
Its Potency is “inactive”.

For `CC(C)(Cl)Cl`, which Potency is on record?
Its Potency is “inactive”.

With `NCC(O)c1ccc(O)cc1` (centres undefined) as the compound, how does the Potency read?
The Potency was “inactive”.

Which Potency does the source give for `BrCCBr` here?
The Potency was “inactive”.

With `Nc1ccccc1C(=O)O` as the compound, how does the Potency read?
The Potency was “inactive”.

For `CN(C)CCO`, which Potency is on record?
The Potency was “inactive”.

With `O=[N+]([O-])c1ccc([As](=O)(O)O)cc1` as the compound, how does the Potency read?
The Potency was “inactive”.

For `Clc1ccc(Cl)cc1`, which Potency is on record?
The Potency was “inactive”.

With `CC(C)(C)C(O)(CCc1ccc(Cl)cc1)Cn1cncn1` (centres undefined) as the compound, how does the Potency read?
The Potency was “inactive”.

With `C1CC2OC2CC1C1CO1` (centres undefined) as the compound, how does the Potency read?
The Potency was “inactive”.

For `Nc1ccc(Oc2ccc(N)cc2)cc1`, which Potency is on record?
The Potency was “inactive”.

With `COCCl` as the compound, how does the Potency read?
Its Potency is “inactive”.

For `CN(C)N=O`, which Potency is on record?
The Potency was “inactive”.

For `Clc1ccccc1Cl`, which Potency is on record?
The Potency was “inactive”.

With `CCc1cccc(C)c1N(C(=O)CCl)C(C)COC` (centres undefined) as the compound, how does the Potency read?
Its Potency is 25.7 µM (active) and 15.4 µM (active).

Which Potency does the source give for `CCCCOC(=O)c1ccccc1C(=O)OCCCC` here?
The Potency was “inactive”.

Tested on: not listed separately
Test: qHTS assay to identify small molecule antagonists of the estrogen related receptor signaling pathway with the pleiotropic PPARgamma coactivator (PGC) from Tox21 10K library - cell viability counter screen (AID 1224840; active = well fitted cell-killing curve with a large enough effect in the repeat runs, not every such curve was filed as active; note: nearly all actives have a fitted effect of over 40% in size)
Settings: PGC/ERR reporter cells viability, CellTiter-Fluor, 17.5 h; series mostly up to 92.4 µM
Outline: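 Here the PGC/ERR cells serve as a cytotoxicity control: they are exposed to compounds for 17.5 hours at 37 C, and live-cell signal is quantified using CellTiter-Fluor fluorescence.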

With `CON(C)C(=O)Nc1ccc(Cl)c(Cl)c1` as the compound, how does the Potency read?
Its Potency is “inactive”.

Which Potency does the source give for `OCCN(CCO)CCO` here?
Its Potency is “inactive”.

For `CC(C)C1(C)N=C(c2nc3ccccc3cc2C(=O)O)NC1=O` (centres undefined), which Potency is on record?
Its Potency is “inactive”.

For `Clc1cccc(Cl)c1Cl`, which Potency is on record?
Its Potency is “inactive”.

For `O=[N+]([O-])c1ccccc1`, which Potency is on record?
Its Potency is “inactive”.

With `Cc1ccc(N)cc1Cl` as the compound, how does the Potency read?
Its Potency is “inactive”.

With `O=c1[nH]c(=O)[nH]c(=O)[nH]1` as the compound, how does the Potency read?
Its Potency is “inactive”.

For `O=C(NC(=O)c1c(F)cccc1F)Nc1cc(Cl)c(OC(F)(F)C(F)C(F)(F)F)cc1Cl` (centres undefined), which Potency is on record?
Its Potency is “inactive”.

With `Cc1cc(Cl)ccc1O` as the compound, how does the Potency read?
Its Potency is “inactive”.

For `CN=C=S`, which Potency is on record?
The Potency was “inactive”.

For `CC(C)(C)OOC(=O)c1ccccc1`, which Potency is on record?
Its Potency is “inactive”.

Which Potency does the source give for `O=NN1CCCC1` here?
The Potency was “inactive”.

With `CC(C)C#N` as the compound, how does the Potency read?
Its Potency is “inactive”.

With `C#CCN(C)[C@H](C)Cc1ccccc1` as the compound, how does the Potency read?
The Potency was “inactive”.

Which Potency does the source give for `c1ccc(-c2ccccc2)cc1` here?
Its Potency is “inactive”.

For `c1cc2c3c(cccc3c1)CC2`, which Potency is on record?
The Potency was “inactive”.

Which Potency does the source give for `CNC(=O)Oc1ccccc1OC(C)C` here?
The Potency was “inactive”.

For `O=Cc1cccc(Oc2ccccc2)c1`, which Potency is on record?
The Potency was “inactive”.

For `CC(C)(Cl)Cl`, which Potency is on record?
The Potency was “inactive”.

Which Potency does the source give for `NCC(O)c1ccc(O)cc1` (centres undefined) here?
Its Potency is “inactive”.

Which Potency does the source give for `C=CC(N)=O` here?
The Potency was “inactive”.

With `BrCCBr` as the compound, how does the Potency read?
The Potency was “inactive”.

For `Nc1ccccc1C(=O)O`, which Potency is on record?
The Potency was “inactive”.

For `CN(C)CCO`, which Potency is on record?
The Potency was “inactive”.

Which Potency does the source give for `CC1C=[C-]C=C1.[C-]#[O+].[C-]#[O+].[C-]#[O+].[Mn]` here?
The Potency was “inactive”.

With `O=[N+]([O-])c1ccc([As](=O)(O)O)cc1` as the compound, how does the Potency read?
Its Potency is “inactive”.

Which Potency does the source give for `Clc1ccc(Cl)cc1` here?
Its Potency is “inactive”.

Which Potency does the source give for `CC(C)(C)C(O)(CCc1ccc(Cl)cc1)Cn1cncn1` (centres undefined) here?
The Potency was “inactive”.

With `C1CC2OC2CC1C1CO1` (centres undefined) as the compound, how does the Potency read?
Its Potency is “inactive”.

With `Nc1ccc(Oc2ccc(N)cc2)cc1` as the compound, how does the Potency read?
Its Potency is “inactive”.

With `COCCl` as the compound, how does the Potency read?
Its Potency is “inactive”.

With `CC(C)OC(=O)Nc1ccccc1` as the compound, how does the Potency read?
Its Potency is “inactive”.

With `CN(C)N=O` as the compound, how does the Potency read?
Its Potency is “inactive”.

Which Potency does the source give for `Clc1ccccc1Cl` here?
Its Potency is “inactive”.

For `CCc1cccc(C)c1N(C(=O)CCl)C(C)COC` (centres undefined), which Potency is on record?
The Potency was “inactive”.

Which Potency does the source give for `CCCCOC(=O)c1ccccc1C(=O)OCCCC` here?
Its Potency is “inactive”.

Tested on: not listed separately
Test: qHTS assay to identify small molecule antagonists of the estrogen related receptor signaling pathway with the pleiotropic PPARgamma coactivator (PGC) from Tox21 10K library (AID 1224841; call rule not given here; note: actives are mostly falling curves and most rising ones were filed inactive; nearly all actives have a fitted effect of over 50% in size; note: potency is the fitted concentration of half-maximal effect)
Settings: PGC/ERR reporter cell line, ONE-Glo luciferase, 18 h; series mostly up to 92.4 µM
Outline: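 Each well held 2,000 PGC/ERR cells, pre-incubated six hours (37 C, 5% CO2). Test substances in DMSO were added by pin tool and left for 18 h at 37 C before luciferase detection by One-Glo.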

For `CON(C)C(=O)Nc1ccc(Cl)c(Cl)c1`, which Potency is on record?
The Potency was “inactive”.

For `CC(C)C1(C)N=C(c2nc3ccccc3cc2C(=O)O)NC1=O` (centres undefined), which Potency is on record?
Its Potency is “inactive”.

Which Potency does the source give for `Clc1cccc(Cl)c1Cl` here?
Its Potency is “inactive”.

With `O=[N+]([O-])c1ccccc1` as the compound, how does the Potency read?
The Potency was “inactive”.

Which Potency does the source give for `O=c1[nH]c(=O)[nH]c(=O)[nH]1` here?
Its Potency is “inactive”.

Which Potency does the source give for `O=C(NC(=O)c1c(F)cccc1F)Nc1cc(Cl)c(OC(F)(F)C(F)C(F)(F)F)cc1Cl` (centres undefined) here?
The Potency was “inactive”.

Which Potency does the source give for `CN=C=S` here?
Its Potency is “inactive”.

For `CNC(=O)Oc1ccccc1OC(C)C`, which Potency is on record?
Its Potency is “inactive”.

Which Potency does the source give for `BrCCBr` here?
Its Potency is “inactive”.

With `Nc1ccccc1C(=O)O` as the compound, how does the Potency read?
The Potency was “inactive”.

With `CN(C)CCO` as the compound, how does the Potency read?
The Potency was “inactive”.

Which Potency does the source give for `CC(C)(C)C(O)(CCc1ccc(Cl)cc1)Cn1cncn1` (centres undefined) here?
The Potency was 55.1 µM (active).

For `Nc1ccc(Oc2ccc(N)cc2)cc1`, which Potency is on record?
Its Potency is “inactive”.

With `COCCl` as the compound, how does the Potency read?
Its Potency is “inactive”.

Which Potency does the source give for `CC(C)OC(=O)Nc1ccccc1` here?
Its Potency is “inactive”.

With `CCc1cccc(C)c1N(C(=O)CCl)C(C)COC` (centres undefined) as the compound, how does the Potency read?
Its Potency is 45.8 µM (active) and 24.3 µM (active).

For `CCCCOC(=O)c1ccccc1C(=O)OCCCC`, which Potency is on record?
The Potency was “inactive”.

Tested on: not listed separately
Test: qHTS assay to identify small molecule agonists of the estrogen related receptor signaling pathway with the pleiotropic PPARgamma coactivator (PGC) from Tox21 10K library (AID 1224842); note: nearly all actives have a fitted effect of over 15% in size
Settings: PGC/ERR reporter cell line, luciferase ONE-Glo, 18 h; series mostly up to 92.4 µM
Outline: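 Luminescence from One-Glo (30 min, room temperature) measured after PGC/ERR cells had 18 h at 37 C with pinned compound (23 nL in DMSO). Cells had been seeded at 2,000 per well and pre-incubated 6 h.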

Which outcome does the source give for `CON(C)C(=O)Nc1ccc(Cl)c(Cl)c1` here?
Its outcome is “inactive”.

For `CC(C)C1(C)N=C(c2nc3ccccc3cc2C(=O)O)NC1=O` (centres undefined), which outcome is on record?
Its outcome is “inactive”.

With `Clc1cccc(Cl)c1Cl` as the compound, how does the outcome read?
Its outcome is “inactive”.

With `O=[N+]([O-])c1ccccc1` as the compound, how does the outcome read?
Its outcome is “inactive”.

With `O=c1[nH]c(=O)[nH]c(=O)[nH]1` as the compound, how does the outcome read?
The outcome was “inactive”.

For `O=C(NC(=O)c1c(F)cccc1F)Nc1cc(Cl)c(OC(F)(F)C(F)C(F)(F)F)cc1Cl` (centres undefined), which outcome is on record?
Its outcome is “inactive”.

For `CN=C=S`, which outcome is on record?
The outcome was “inactive”.

For `CNC(=O)Oc1ccccc1OC(C)C`, which outcome is on record?
Its outcome is “inactive”.

With `BrCCBr` as the compound, how does the outcome read?
Its outcome is “inactive”.

Which outcome does the source give for `Nc1ccccc1C(=O)O` here?
Its outcome is “inactive”.

With `CN(C)CCO` as the compound, how does the outcome read?
Its outcome is “inactive”.

For `CC(C)(C)C(O)(CCc1ccc(Cl)cc1)Cn1cncn1` (centres undefined), which outcome is on record?
Its outcome is “inactive”.

For `Nc1ccc(Oc2ccc(N)cc2)cc1`, which outcome is on record?
Its outcome is “inactive”.

Which outcome does the source give for `COCCl` here?
Its outcome is “inactive”.

With `CC(C)OC(=O)Nc1ccccc1` as the compound, how does the outcome read?
The outcome was “inactive”.

Which outcome does the source give for `CCc1cccc(C)c1N(C(=O)CCl)C(C)COC` (centres undefined) here?
The outcome was “inactive”.

With `CCCCOC(=O)c1ccccc1C(=O)OCCCC` as the compound, how does the outcome read?
The outcome was “inactive”.
